Results on 14 molecules are retold here after PubChem BioAssay (NCI).

Compounds without any hit were thinned out: in the full panel of roughly 83,000, 20% have a hit.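 96-well plates, one dose, 48 hours. Percent growth reported; active if below 10.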 Unmarked numbers belong to inactive results. Active and inactive are the calls of the source.

In this test the test system is HL-60(TB) leukemia. In words: NCI-60 one-dose screen, 48 h (100 = growth as untreated, 0 = no growth, -100 = all killed). The settings on record: 10 µM unless noted.
Regarding `C=C1C(=O)O[C@H]2[C@H]1CC/C(Cn1cc(Cc3c[nH]c4ccccc34)nn1)=C\CC[C@@]1(C)O[C@@H]21`, the growth is -49.1% (active).
Turning to `COc1cccc(C2C(C#N)=C(N)Oc3cc(OCCCCCC[P+](c4ccccc4)(c4ccccc4)c4ccccc4)ccc32)c1` (centres undefined), the growth is -39.6% (active).
The figure for `O=C(Nc1nc(-c2ccccc2)nc2c1sc(=S)n2-c1ccccc1)C(F)(F)F` is 94.5%; for `COc1cc(/C=C/C(=O)/C=C/c2cc(OC)c3c(c2OC)OCO3)c(OC)c2c1OCO2` it is 27.2%; for `C=C1C(=O)C2CCC1C2` (centres undefined) it is 95.9%.
Take `Cc1cccc(/C=N/Nc2cc(C)c3cccc(C)c3n2)n1`: the growth is 83.1%.
On to `O=C(CSc1nc2c(n1Nc1ccccc1)-c1ccccc1SC2)Nc1nccs1`, for which the growth was 102%.
On to `COc1cc(-c2ccc(NC(=O)NC3CC3)c(OC)c2)ccc1NC(=O)NC1CC1`, for which the growth is 43.6%.
For the molecule `CCN1C(=O)N(CC)C2C1NN=c1s/c(=C\c3ccccc3F)c(=O)n12` (centres undefined), the growth was -48.1% (active).
Consider `CCCCCCCCCCCCCCCCCCOCC(COCCOCC[N+]1(CCCCCC(=O)[O-])CCCC1)Oc1ncccn1` (centres undefined), for which the growth was -32.2% (active).
The figure for `COc1ccc(C(=O)c2sc3nc(C)cc(C)c3c2N)cc1OC` is 97.3%.
For the molecule `Cc1ccc(Nc2cc(C)nc(NCCCNc3ccnc4cc(Cl)ccc34)n2)cc1`, the growth was -73% (active).
On to `O=C(CSc1nnc(-c2ccc(Cl)cc2)o1)c1ccccc1`, for which the growth was 90.9%.
With `Cc1nc2ccccc2c(N)c1-c1cc(C)c2c(C)nc3ccccc3c2n1`, the growth is -66.5% (active).
